Measurements as given in ChEMBL document CHEMBL3988442, “University of Dundee, Small-Polar-MMV Screening Library” (2021).
Screen size: about 48,000 compounds; about 13,000 (27%) showed an effect of 50% or more. Some of the results follow.

Each compound was assayed on Wolbachia pipientis (assay: Anti-Wolbachia Cell-Based Screen). Conditions: 5 µM.
Type: functional
Set-up: scale not given: in the data most compounds retested in dose-response had high values
`O=C(c1ccsc1)N1C[C@H]2CN(Cc3cccc(F)c3)C(=O)[C@H]2C1` was tested, and the “Percent Effect” value was -13.46%. `Cc1ccccc1-c1noc(CN2CCn3c(nnc3C3CC3)C2)n1` was tested, and the “Percent Effect” value was 9.498%. In the case of `O=C(Nc1ccc(F)cc1)C1CNCCN1C(=O)CSc1ccncc1` (centres undefined), the “Percent Effect” value is reported as -2.751%. In the case of `Cc1cccc(C(C)(C)CNC(=O)CCSc2nnnn2C)c1`, the “Percent Effect” value is reported as -0.1425%. For `O=C(NCCc1nnc2n1CCC2)NCC1(c2ccccc2)CC1`, the “Percent Effect” value was 95.51%. In the case of `c1ccc(-c2nc(CN3CCCC(Cn4cncn4)C3)co2)cc1` (centres undefined), the “Percent Effect” value is reported as 5.722%. With `CCc1cnc(NCC(CC)N2CCOCC2)nc1` (centres undefined) the “Percent Effect” value was 14.29%. `Cc1ccc2c(c1)C1(CC2)CCN(c2nncs2)CC1` was tested, and the “Percent Effect” value was -2.782%. With `CCN1CCN(S(=O)(=O)c2cc(C)c(Cl)cc2Cl)CC1` the “Percent Effect” value was 18.7%. `CC(C)CS(=O)(=O)CC(=O)NC(C)(C)c1cccc(F)c1` was tested, and the “Percent Effect” value was 8.066%. `Cc1ccc(CN2CCCN(Cc3cscn3)CC2)cc1` was tested, and the “Percent Effect” value was 8.803%. With `CC(C)CS(=O)(=O)CCNc1ncccn1` the “Percent Effect” value was -11.8%. `CC(C)(C)N1CC(C(=O)NCc2cn3cccnc3n2)CC1=O` (centres undefined) was tested, and the “Percent Effect” value was -9.989%. For `Cc1ccccc1OCC1CCCN(C(=O)CNC(=O)N(C)C)C1` (centres undefined), the “Percent Effect” value was 1.963%. With `CN1CCN(C2CCN(CCOc3ccc(F)cc3)CC2)C1=O` the “Percent Effect” value was -2.232%. In the case of `NC(=O)[C@@H]1Cc2ccccc2CN1S(=O)(=O)N1CCCCC1`, the “Percent Effect” value is reported as 78.36%. With `Cc1ccc([C@@H]2CN(C(=O)CCc3ccco3)C[C@H]2N(C)C)cc1` the “Percent Effect” value was -4.926%. With `Cc1nn(C)c(C)c1CC(=O)N1CCCC(n2ccnc2)C1` (centres undefined) the “Percent Effect” value was -6.925%. For `Fc1cccc(N2CCOC3(CCCN(c4nncs4)C3)C2)c1` (centres undefined), the “Percent Effect” value was -6.078%. In the case of `Cc1ccc(N2C[C@H]3CCC[C@@H](CN(C)C)[C@H]3C2)nn1.O=C(O)C(F)(F)F`, the “Percent Effect” value is reported as -2.322%. For `CCc1ncc(C(=O)NCCN2CCNC2=O)cn1`, the “Percent Effect” value was 99.04%. For `CC(C)C(=O)NCCNC(=O)C(C)OCC(F)(F)F` (centres undefined), the “Percent Effect” value was 2.033%. With `Cc1ccnc(C(NC(=O)c2sc(C)nc2C)C2CC2)n1` (centres undefined) the “Percent Effect” value was -13.48%. `Cc1nc(CN2CCCN(C(=O)C(C)OCC3CC3)CC2)cs1` (centres undefined) was tested, and the “Percent Effect” value was 0.6409%. `COc1ccccc1CNC(Cn1cncn1)c1ccccc1` (centres undefined) was tested, and the “Percent Effect” value was -4.346%. In the case of `CCCN(Cc1cccnc1)C(=O)C1CCN(Cc2ccco2)CC1`, the “Percent Effect” value is reported as 2.103%. In the case of `Cc1cnn(CC2CCCN2CCc2nc3ccccc3c(=O)[nH]2)c1` (centres undefined), the “Percent Effect” value is reported as -0.3603%. With `COc1ccc(CN(CCC#N)CCN2CCOCC2)cc1OC` the “Percent Effect” value was 124%. For `Cc1csc2nc3n(c(=O)c12)CCN(C(=O)c1ccncc1)CC3`, the “Percent Effect” value was 0.2415%. For `N#Cc1nccnc1N1CCC(OCCCc2ccccc2)C1` (centres undefined), the “Percent Effect” value was 1.367%. `Cc1ccc(Nc2nccc(C3CCN(C(=O)CO)C3)n2)nc1` (centres undefined) was tested, and the “Percent Effect” value was 147.3%. For `COCCN(C/C=C/c1ccccc1)Cc1[nH]cnc1C`, the “Percent Effect” value was 0.6053%. For `COCC(=O)N1CCC2(CC1)c1ccccc1[C@@H](N1CCSCC1)[C@@H]2O`, the “Percent Effect” value was 1.916%. For `Cc1cccc(CN2CCOC3(CCCN(CC(=O)N(C)C)C3)C2)n1.O=C(O)C(F)(F)F.O=C(O)C(F)(F)F` (centres undefined), the “Percent Effect” value was 7.418%. For `CC(O)CN1CCN(C(=O)c2cnn(-c3ccc(Cl)cc3)c2)CC1` (centres undefined), the “Percent Effect” value was -6.081%. `CCOCCN1CCN(c2ccc(C#N)cn2)CC1CC` (centres undefined) was tested, and the “Percent Effect” value was 137.2%. In the case of `COc1ccc(Cl)cc1NCC(=O)N(Cc1ccncc1)C1CC1`, the “Percent Effect” value is reported as 10.17%. `Cc1c(C2CCCN(C(=O)OC(C)(C)C)C2)n2c(nc1=O)CCC2` (centres undefined) was tested, and the “Percent Effect” value was 101.7%. With `O=C(O)C(F)(F)F.O=C(O)C(F)(F)F.O[C@@H]1CCN(CC2CCOC2)[C@H]1Cc1cccnc1` (some centres undefined) the “Percent Effect” value was 3.217%. `CSCc1noc(CNC(=O)c2cc(C)c(C)[nH]c2=O)n1` was tested, and the “Percent Effect” value was -3.67%. In the case of `COC(=O)C(c1cc(F)ccc1F)N(C)C(=O)c1cnc(C)cn1` (centres undefined), the “Percent Effect” value is reported as 103%. `CCN(CC1CCCO1)C(=O)Nc1cccc(Cl)c1OC` (centres undefined) was tested, and the “Percent Effect” value was 103.8%. For `CC(C)(C)N1CC(C(=O)NCc2nc(C3CCCCC3)no2)CC1=O` (centres undefined), the “Percent Effect” value was -1.29%. With `CN1CCN(C2CCN(CCOc3cccc(Cl)c3)CC2)C1=O` the “Percent Effect” value was 94.86%. For `Cc1noc(C)c1C(=O)N1CCCN(C)c2ccc(Cl)cc21`, the “Percent Effect” value was 90.03%. In the case of `Cc1ccccc1C(C)(C)CNC(=O)CCSc1nnnn1C`, the “Percent Effect” value is reported as -6.777%. For `Nc1cc(CCC2CN(Cc3ccc(C(=O)O)cc3)CCO2)ccn1` (centres undefined), the “Percent Effect” value was 7.558%. `CN1CCOC(C(=O)N2CCOC3(CCCC3)C2)C1` (centres undefined) was tested, and the “Percent Effect” value was 0.3314%. For `Cc1ccc(NC(=O)Cc2c(C)nc3c(c2C)c(=O)[nH]n3C)cc1F`, the “Percent Effect” value was -4.371%. In the case of `CNCC(=O)N1CCCC1c1cncc(Oc2ccc(F)cc2)n1.Cl` (centres undefined), the “Percent Effect” value is reported as 105.9%. `Cc1ccc2cc(C(=O)N3CCC(O)(C(F)(F)F)CC3)ccc2n1` was tested, and the “Percent Effect” value was 14.37%. In the case of `CC(C)OCCS(=O)(=O)c1ccccc1C#N`, the “Percent Effect” value is reported as -1.71%. `CN1CCC(CCc2ccnc(Nc3cnccn3)c2)CC1` was tested, and the “Percent Effect” value was 95.48%. `Cc1ccc(CN(C)C(=O)C(C)n2ccnc2C(C)C)o1` (centres undefined) was tested, and the “Percent Effect” value was 90.15%. With `O=C(NCCO)Nc1ccc(Br)c(F)c1` the “Percent Effect” value was -6.574%. `Cc1ccccc1N1CCN(C(=O)CSc2ccncc2)CC1=O` was tested, and the “Percent Effect” value was -3.872%. For `O=C(O)C(F)(F)F.O=C(O)C(F)(F)F.c1cnc(N2CCOCC3(CCCN(CC4CC4)C3)C2)cn1` (centres undefined), the “Percent Effect” value was -18.67%. With `O=C(CCNCc1cccc2c1OCCCO2)NC1CCCC1` the “Percent Effect” value was -1.594%. In the case of `COc1cccc(-c2n[nH]cc2C(=O)NC(C)c2nc(C(C)C)no2)c1` (centres undefined), the “Percent Effect” value is reported as -2.83%. `CN(Cc1ccco1)C1CCC12CCN(C(=O)C1CCOCC1)CC2.O=C(O)C(F)(F)F` (centres undefined) was tested, and the “Percent Effect” value was -16.55%. With `CSc1ccc(NC(=O)NCC(O)C2CC2)cc1F` (centres undefined) the “Percent Effect” value was -6.513%. In the case of `CC(C)C(=O)NCCNc1nccc(-c2cc(C(=O)O)ccn2)n1`, the “Percent Effect” value is reported as -18.63%. For `CCOc1cccc(CNC(=O)NCC(O)c2cccc(F)c2)c1` (centres undefined), the “Percent Effect” value was 5.413%. With `NC(=O)NCC1CCCCN1C(=O)c1ccc(Cl)s1` (centres undefined) the “Percent Effect” value was 6.082%. In the case of `Cc1ncc2c(n1)CN(Cc1nc(-c3ccco3)oc1C)CC2`, the “Percent Effect” value is reported as 105%. With `Cc1nn(C)c(C)c1CC(=O)NCc1cccnc1OC1CCCC1` the “Percent Effect” value was 8.742%. With `CC(C)n1nc(Cn2cccn2)c2c1CN(CC1CCOC1)C2.O=C(O)C(F)(F)F` (centres undefined) the “Percent Effect” value was -1.747%. In the case of `O=C1C[C@H]2CC[C@@H](CN1)N2C(=O)CCCc1ccc(Cl)cc1`, the “Percent Effect” value is reported as 109.6%. In the case of `N#Cc1ccc(N2CCN(c3ccc4nncn4n3)CC2)nc1`, the “Percent Effect” value is reported as -1.975%. In the case of `N#CC1(NC(=O)CNCCn2cccn2)CCCCC1`, the “Percent Effect” value is reported as 0.8723%. In the case of `CCc1nnc(CN(C)Cc2cccc(C(=O)Nc3nccs3)c2)o1`, the “Percent Effect” value is reported as -6.732%. In the case of `CCCNC(=O)Nc1cc2c(cc1SC)OCCO2`, the “Percent Effect” value is reported as 21.87%. `COC(=O)C1CN(CC(=O)Nc2ccccc2Cl)c2ccccc21` (centres undefined) was tested, and the “Percent Effect” value was 8.149%. In the case of `N#Cc1ncn(CCC(=O)Nc2cccc(Cl)c2)n1`, the “Percent Effect” value is reported as 93.03%. For `CCOCC1CN(C(=O)c2cnoc2C)Cc2cn(CC3CC3)nc21` (centres undefined), the “Percent Effect” value was -17.44%. For `Cc1cc(C)c(C(=O)N2CCn3nc(C(=O)NCCN(C)C)cc3C2)[nH]1`, the “Percent Effect” value was -6.569%. In the case of `COc1cc(N2CCCC(c3nccn3CCN(C)C)C2)nc(N)n1` (centres undefined), the “Percent Effect” value is reported as -7.598%. For `c1cnnc(-c2noc(CCN3CCCO3)n2)c1`, the “Percent Effect” value was 93.6%. For `CS(=O)(=O)N1CC[C@@H]2[C@@H]1CCN2Cc1ccc2c(c1)OCO2.O=C(O)C(F)(F)F`, the “Percent Effect” value was -17.32%. For `CC(NC(=O)Cn1ccc(=O)n(C)c1=O)c1ccccc1F` (centres undefined), the “Percent Effect” value was 122%. For `c1ccc(CCN2CCN(c3ccc4nncn4n3)CC2)nc1`, the “Percent Effect” value was -2.088%. `CN(C)C(=O)c1c[nH]nc1C1CCN(S(=O)(=O)c2cccc(Cl)c2)CC1` was tested, and the “Percent Effect” value was 103%. `CCOc1cc(C(=O)N2CCCC(n3cncn3)C2)ccc1C` (centres undefined) was tested, and the “Percent Effect” value was 31.02%. In the case of `CC(=O)N1CCC(N2CC[C@H](c3nc4cc(C)ccc4o3)C2)CC1`, the “Percent Effect” value is reported as -0.1678%. For `CN1CC[C@H]2[C@H](C[C@@H](CN3CCCC3)N2c2nccs2)C1.O=C(O)C(F)(F)F.O=C(O)C(F)(F)F.O=C(O)C(F)(F)F`, the “Percent Effect” value was 105.1%. For `O=C(CN1CCc2ccccc21)Nc1ccc(OC(F)F)cc1`, the “Percent Effect” value was -23.08%. With `OC1(CN2CCOC(CNc3cccnn3)C2)CCCCC1` (centres undefined) the “Percent Effect” value was 90.58%. In the case of `O=C(C1COc2ccccc2O1)N1Cc2cnn(CCO)c2C1` (centres undefined), the “Percent Effect” value is reported as -44.4%. With `Cc1noc(C)c1C(=O)N1CC[C@H]2C[C@@H](c3ccncn3)O[C@@H]2C1` the “Percent Effect” value was -6.202%. With `O=C(N1CCOCC1)N1CCc2ncnc(NC3CCC3)c2CC1.O=C(O)C(F)(F)F` the “Percent Effect” value was 91.29%. In the case of `CS(=O)(=O)N1CCCC12CCCN(c1nccs1)C2` (centres undefined), the “Percent Effect” value is reported as 4.667%. `FC(F)(F)c1cccc(C2(CNCc3ccncc3)CCOCC2)c1` was tested, and the “Percent Effect” value was -7.872%. `CC(C)CCN1C(=O)CC(N(C)Cc2nc3ccccc3c(=O)[nH]2)C1=O` (centres undefined) was tested, and the “Percent Effect” value was -3.315%. `CCCn1cnnc1CNCc1c[nH]nc1-c1ccc(F)cc1` was tested, and the “Percent Effect” value was -2.592%. `COCc1nc2cc(NCc3ccc(C)o3)ccc2o1` was tested, and the “Percent Effect” value was -0.6949%. With `COc1cc(NC(=O)N(C)CCC2CC2)ncn1` the “Percent Effect” value was 6.653%. `Cc1ccc(NC(=O)c2nc(N3CCCCC3)ncc2Cl)cc1I` was tested, and the “Percent Effect” value was 14.77%. With `CCNc1ncc(C(=O)N(C)CCc2nc3cc(Cl)ccc3[nH]2)cn1` the “Percent Effect” value was -2.741%. `CCC(=O)N1CCN(C(=O)Nc2ccc(Cl)cc2)[C@H]2CS(=O)(=O)C[C@H]21` was tested, and the “Percent Effect” value was 20.51%. With `O=C(O)C(F)(F)F.O=C(c1ccccn1)N1CCc2ncc(Cn3cccn3)n2CC1` the “Percent Effect” value was 108.7%. With `COc1ccccc1N1CCC(CNCc2ccc(C#N)cc2)C1` (centres undefined) the “Percent Effect” value was 109.5%. For `CN(C)c1ccc(CNC(=O)NCCc2cccs2)cn1`, the “Percent Effect” value was 93.45%. `CCC(C)N(Cc1ccncc1)C(=O)CCC(=O)OC` (centres undefined) was tested, and the “Percent Effect” value was -41.55%. With `Cc1cccc(C(=O)N2CCSCC2)c1NC(=O)c1ccsc1` the “Percent Effect” value was 1.507%.
